Source: PubChem BioAssay (Tox21)
“And” between values parts separate entries of the source, which are not always exact repeats. Equal values may be shown once. Results filed as inconclusive are left out. The source holds several records for some structures; these can differ, active in one and inactive in another. The source made the active and inactive calls. Unless noted, the call rests on the fitted dose curve.

Experiments:
[1] = Nuclear factor erythroid 2-related factor 2/antioxidant responsive element (Nrf2/ARE) small molecule agonists: qHTS cell viability counter screen in human keratinocytes (AID 1919968; active means well fitted curve in the direction sought with a large enough effect in the repeat runs; an effect the other way counts as inactive or inconclusive; further: nearly all actives have a fitted effect of over 55% in size; further: potency means the concentration at half of the fitted maximal effect)
Outline: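 Cytotoxicity was multiplexed with the Nrf2/ARE luciferase assay in the same wells. Stably transfected HaCaT keratinocytes were treated with test compounds for 23 h at 37 C. Cell viability was then measured by CellTiter-Fluor fluorescence.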

[2] = Nuclear factor erythroid 2-related factor 2/antioxidant responsive element (Nrf2/ARE) small molecule agonists: luciferase reporter gene qHTS assay in human keratinocytes (AID 1919969); further: nearly all actives have a fitted effect of over 35% in size; further: potency means the concentration at half of the fitted maximal effect
[3] = target: Gonadotropin-releasing hormone receptor (Homo sapiens) (UniProt P30968); test: Human gonadotropin-releasing hormone receptor (GnRHR) small molecule agonists, calcium flux assay in GnRHR-HEK293 cells (AID 1920063); further: nearly all actives have a fitted effect of over 35% in size; further: potency means the concentration at half of the fitted maximal effect
Outline: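 Agonist activity was measured as intracellular calcium flux in HEK293 cells engineered to stably express human GnRHR. After dye loading for 1 hour at 37 C, compounds in DMSO were added and fluorescence was followed for 3 minutes.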

[4] = target: KiSS-1 receptor (Homo sapiens) (UniProt Q969F8); test: Human kisspeptin (KISS1R) small molecule agonists, calcium flux assay in KISS1R-HEK293 cells (AID 1920064; active means well fitted curve in the direction sought with a large enough effect in the repeat runs; an effect the other way counts as inactive or inconclusive; further: potency means the concentration at half of the fitted maximal effect)
Outline: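 Agonist activity is monitored as intracellular calcium rise in engineered HEK293 cells carrying human KISS1R. Cells are dye-loaded for 1 h at 37 C before compound addition, and fluorescence is recorded for 3 min.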

[5] = G protein-coupled receptor (GPCR) small molecule agonists, calcium flux assay: HEK293 wild type cell line counter screen (AID 1920065); further: potency means the concentration at half of the fitted maximal effect
Outline: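 Seed cells, incubate 18 h (37 C, 5% CO2); add calcium dye, 1 h at 37 C; pin-transfer compounds, ATP control or DMSO; read fluorescence 480/540 nm each second for 3 min.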

[6] = p53 small molecule agonists, cell-based qHTS assay with human liver microsomes: qHTS cell viability counter screen (AID 1963579); further: nearly all actives have a fitted effect of over 45% in size
Outline: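 Seed p53RE-bla cells at 4,000 per well; incubate 5 h at 37 C; add compound, human liver microsomes and NADPH; incubate 16 h at 37 C; add CellTiter-Glo; after 30 min at room temperature, read luminescence.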

[7] = p53 small molecule agonists, cell-based qHTS assay with rat liver microsomes: qHTS cell viability counter screen (AID 1963580); further: nearly all actives have a fitted effect of over 45% in size
Outline: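 After the beta-lactamase ratio was read, CellTiter-Glo was added to the same wells and luminescence measured at 30 min; cells had been treated 16 h at 37 C with compounds, rat liver microsomes and NADPH (0.5 mg/mL final each).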

[8] = p53 small molecule agonists, cell-based qHTS assay: qHTS cell viability counter screen (AID 1963581); further: nearly all actives have a fitted effect of over 45% in size
Outline: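 Viability was counter-screened in parallel with the p53 agonist reporter by measuring intracellular ATP luminescence in the same HCT-116 p53RE-bla wells after 16 h compound treatment at 37 C.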

[9] = target: 5-hydroxytryptamine receptor 2A (Homo sapiens) (UniProt P28223); test: 5-hydroxytryptamine receptor 2A (HTR2A) small molecule antagonists, cell-based qHTS assay (AID 1963586); further: nearly all actives have a fitted effect of over 45% in size
Outline: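 CHO cells stably expressing human HTR2A were plated for 18 h at 37 C, then loaded with calcium dye for 1 h. Compounds were preincubated 5 min at room temperature before DOI (4 nM solution) was added. Kinetic fluorescence was read for 3 min.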

[10] = target: 5-hydroxytryptamine receptor 2A (Homo sapiens) (UniProt P28223); test: 5-hydroxytryptamine receptor 2A (HTR2A) small molecule agonists, cell-based qHTS assay (AID 1963587); further: nearly all actives have a fitted effect of over 30% in size
Outline: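 CHO cells stably expressing human HTR2A, plated 18 h, loaded with calcium dye 1 h at 37 C. Agonist mode: compounds added and intracellular calcium fluorescence recorded kinetically for 2 min at 1 sec intervals.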

[11] = target: Muscarinic acetylcholine receptor M1 (Homo sapiens) (UniProt P11229); test: Cholinergic receptor muscarinic 1 (CHRM1) small molecule antagonists, cell-based qHTS assay (AID 1963588); further: nearly all actives have a fitted effect of over 40% in size
Outline: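 Compounds were tested at 15 concentrations in three independent runs. Dye-loaded CHRM1-CHO cells were exposed 5 min at room temperature before stimulation by acetylcholine added at 50nM. Intracellular calcium was read kinetically on FDSS for 3 min.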

[12] = cAMP Responsive Elements (CRE) small molecule agonists, cell-based qHTS assay (AID 1963590)
Outline: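 Cells carrying a CRE-driven beta-lactamase reporter (HEK 293T) are seeded, incubated overnight (18 h), and treated with test compounds for 3 h at 37 C; reporter activity is then detected with a FRET substrate after 2 h at room temperature.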

[13] = cAMP Responsive Elements (CRE) small molecule antagonists, cell-based qHTS assay (AID 1963591; active means well fitted inhibition curve with a large enough effect in the signal ratio in the repeat runs, not every such curve was filed as active; the % refers to the signal ratio)
Outline: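 Cells (CRE-bla HEK 293T, DMEM with 10% dialyzed FBS and 25 mM HEPES) are seeded and incubated 18 h. Compounds are added with NKH477 agonist at 0.25 uM final for 3 h, then FRET substrate for 2 h.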

[14] = target: Beta-2 adrenergic receptor (Homo sapiens) (UniProt P07550); test: Adrenergic beta2 receptor (ADRB2) small molecule antagonists, cell-based qHTS assay (AID 1963592); further: series mostly up to about 92 µM; nearly all actives have a fitted effect of over 50% in size
Outline: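 Assay format: CHO-ADRB2 cells, 18-20hr seeding at 37C/5% CO2, then compound plus 1nM isoproterenol agonist mix for 0.5hr RT. Homogeneous time-resolved fluorescence cAMP detection after 1hr, expressed as 665/615 nm ratio.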

[15] = target: D(2) dopamine receptor (Homo sapiens) (UniProt P14416); test: Dopamine D2 receptor (DRD2) small molecule agonists, cell-based qHTS assay (AID 1963594); further: nearly all actives have a fitted effect of over 35% in size
Outline: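 HEK293 cells stably expressing human DRD2, pre-treated with PDE inhibitor Ro20-1724 (0.1 mM final) and compound 10 min at room temperature, then stimulated with NKH477 (200nM […]) for 30 min. cAMP read by HTRF (665/620 nm).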

[16] = target: D(2) dopamine receptor (Homo sapiens) (UniProt P14416); test: Dopamine D2 receptor (DRD2) small molecule antagonists, cell-based qHTS assay (AID 1963595; active means well fitted inhibition curve with a large enough effect in the signal ratio in the repeat runs, with a control signal flat; the % refers to the signal ratio)
Outline: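 Human DRD2 antagonist qHTS measuring cAMP by HTRF. The cells are exposed to compound for 10 min, then to NKH477 (200 nM) and quinpirole (12 nM) for 30 min at RT, with Ro20-1724 (0.1 mM) present throughout.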

[17] = target: Beta-2 adrenergic receptor (Homo sapiens) (UniProt P07550); test: Adrenergic beta2 receptor (ADRB2) small molecule agonists, cell-based qHTS assay (AID 1963593);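 further: CHO cells stably overexpressing human ADRB2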
Outline: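 CHO cells stably over-expressing ADRB2 were plated overnight at 37C, then dosed with compounds plus a stimulation mix containing 100uM IBMX and 25uM Ro-20-1724 for 0.5hr at room temperature. cAMP was measured by HTRF competition, 1hr.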

[18] = target: Muscarinic acetylcholine receptor M1 (Homo sapiens) (UniProt P11229); test: Cholinergic receptor muscarinic 1 (CHRM1) small molecule agonists, cell-based qHTS assay (AID 1963589); further: nearly all actives have a fitted effect of over 35% in size
Outline: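 Cells were plated and incubated 18 h at 37 C/5% CO2, loaded with calcium dye for 1 h at 37 C, then treated with compounds in DMSO. Fluorescence was recorded kinetically at 1 sec intervals.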

Measured: Potency

D(2) dopamine receptor (Homo sapiens), sequence (P14416 whole entry, looked up): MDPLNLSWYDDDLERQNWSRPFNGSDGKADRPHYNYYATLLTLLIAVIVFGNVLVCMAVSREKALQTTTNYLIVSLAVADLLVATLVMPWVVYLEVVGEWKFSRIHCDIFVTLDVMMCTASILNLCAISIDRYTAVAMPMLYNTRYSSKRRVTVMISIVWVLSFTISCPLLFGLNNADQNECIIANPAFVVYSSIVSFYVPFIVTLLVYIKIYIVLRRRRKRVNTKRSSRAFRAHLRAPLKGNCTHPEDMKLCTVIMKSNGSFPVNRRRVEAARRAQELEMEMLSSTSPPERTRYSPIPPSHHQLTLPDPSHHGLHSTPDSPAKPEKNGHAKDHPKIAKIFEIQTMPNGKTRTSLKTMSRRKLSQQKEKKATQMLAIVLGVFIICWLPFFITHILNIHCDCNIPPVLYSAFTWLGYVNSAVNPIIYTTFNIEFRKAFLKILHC
KiSS-1 receptor (Homo sapiens), sequence (Q969F8 whole entry, looked up): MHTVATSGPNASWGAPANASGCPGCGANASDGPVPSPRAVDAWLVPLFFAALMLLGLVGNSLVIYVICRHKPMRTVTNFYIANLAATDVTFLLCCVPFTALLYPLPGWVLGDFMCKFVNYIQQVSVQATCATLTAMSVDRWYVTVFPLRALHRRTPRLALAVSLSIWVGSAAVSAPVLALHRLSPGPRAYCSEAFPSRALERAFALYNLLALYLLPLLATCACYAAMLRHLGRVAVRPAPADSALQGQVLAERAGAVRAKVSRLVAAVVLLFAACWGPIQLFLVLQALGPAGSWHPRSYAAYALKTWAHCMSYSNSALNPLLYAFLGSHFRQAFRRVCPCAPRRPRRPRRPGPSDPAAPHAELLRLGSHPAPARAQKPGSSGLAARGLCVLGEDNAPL
5-hydroxytryptamine receptor 2A (Homo sapiens), sequence (P28223 whole entry, looked up): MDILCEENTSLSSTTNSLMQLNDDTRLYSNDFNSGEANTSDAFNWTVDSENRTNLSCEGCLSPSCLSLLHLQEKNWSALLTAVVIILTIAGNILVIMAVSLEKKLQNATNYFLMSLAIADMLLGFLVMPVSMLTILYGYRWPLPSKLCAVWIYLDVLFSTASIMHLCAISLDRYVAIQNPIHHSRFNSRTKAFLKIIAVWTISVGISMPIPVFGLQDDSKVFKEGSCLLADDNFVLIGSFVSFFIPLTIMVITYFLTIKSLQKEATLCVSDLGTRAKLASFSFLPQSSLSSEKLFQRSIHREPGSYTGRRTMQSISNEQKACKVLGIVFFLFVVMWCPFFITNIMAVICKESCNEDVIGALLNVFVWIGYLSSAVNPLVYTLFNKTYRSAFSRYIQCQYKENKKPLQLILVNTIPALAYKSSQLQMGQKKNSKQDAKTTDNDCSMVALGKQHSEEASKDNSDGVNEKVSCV
Beta-2 adrenergic receptor (Homo sapiens), sequence (P07550 whole entry, looked up): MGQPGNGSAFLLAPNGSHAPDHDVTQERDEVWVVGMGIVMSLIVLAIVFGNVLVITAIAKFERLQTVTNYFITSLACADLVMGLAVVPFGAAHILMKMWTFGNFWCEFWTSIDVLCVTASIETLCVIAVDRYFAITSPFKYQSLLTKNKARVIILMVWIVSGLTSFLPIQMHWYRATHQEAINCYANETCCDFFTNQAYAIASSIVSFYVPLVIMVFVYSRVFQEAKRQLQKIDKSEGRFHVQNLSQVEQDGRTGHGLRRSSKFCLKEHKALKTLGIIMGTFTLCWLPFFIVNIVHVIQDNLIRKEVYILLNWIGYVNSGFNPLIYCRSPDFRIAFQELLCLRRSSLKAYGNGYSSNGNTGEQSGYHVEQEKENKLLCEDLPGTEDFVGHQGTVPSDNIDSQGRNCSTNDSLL
Gonadotropin-releasing hormone receptor (Homo sapiens), sequence (P30968 whole entry, looked up): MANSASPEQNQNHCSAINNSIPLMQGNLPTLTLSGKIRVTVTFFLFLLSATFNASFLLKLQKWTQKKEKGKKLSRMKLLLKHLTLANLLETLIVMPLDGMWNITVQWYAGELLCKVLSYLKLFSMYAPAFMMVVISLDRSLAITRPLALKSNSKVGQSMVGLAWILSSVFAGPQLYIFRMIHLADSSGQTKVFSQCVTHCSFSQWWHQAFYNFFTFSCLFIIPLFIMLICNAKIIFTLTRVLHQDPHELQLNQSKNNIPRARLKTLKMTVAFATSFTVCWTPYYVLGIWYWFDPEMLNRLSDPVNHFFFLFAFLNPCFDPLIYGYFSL
Muscarinic acetylcholine receptor M1 (Homo sapiens), sequence (P11229 whole entry, looked up): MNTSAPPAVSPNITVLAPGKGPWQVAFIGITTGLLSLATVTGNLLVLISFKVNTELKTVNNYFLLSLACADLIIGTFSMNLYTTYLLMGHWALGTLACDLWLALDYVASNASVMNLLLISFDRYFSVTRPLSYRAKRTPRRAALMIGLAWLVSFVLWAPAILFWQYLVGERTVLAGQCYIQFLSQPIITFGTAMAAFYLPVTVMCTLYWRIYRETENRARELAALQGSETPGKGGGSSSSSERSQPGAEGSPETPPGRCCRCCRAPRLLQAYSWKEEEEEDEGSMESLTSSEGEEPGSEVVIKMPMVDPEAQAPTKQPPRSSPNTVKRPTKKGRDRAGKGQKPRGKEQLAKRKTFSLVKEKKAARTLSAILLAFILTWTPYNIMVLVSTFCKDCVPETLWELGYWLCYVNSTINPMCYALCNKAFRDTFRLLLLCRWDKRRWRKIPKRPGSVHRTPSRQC

C=C(C)[C@H]1CC=C(C)C(=O)C1
inactive: [1] | [2] | [3] | [4] | [5] | [6] | [7] | [8] | [9] | [10] | [11] | [12] | [13] | [14] | [15] | [16]

O=C1OC2(c3ccc(O)cc3Oc3cc(O)ccc32)c2ccccc21
active: [1] 9.44 µM | [3] 389 nM and 1.9 µM | [4] 550 nM and 2.39 µM | [5] 1.74 µM and 3.38 µM
inactive: [2] | [6] | [7] | [8] | [14] | [17] | [15] | [16]

OCCNCCO
inactive: [1] | [2] | [3] | [4] | [5] | [6] | [7] | [9] | [10] | [11] | [18] | [12] | [13] | [14] | [15] | [16]

Nc1ccc2cc3ccccc3cc2c1
inactive: [1] | [2] | [3] | [4] | [5] | [6] | [7] | [8] | [9] | [10] | [11] | [18] | [14] | [17] | [15] | [16]

CC(=O)OCc1ccccc1
inactive: [1] | [2] | [3] | [4] | [5] | [6] | [7] | [8] | [9] | [10] | [18] | [12] | [13] | [14] | [17] | [15] | [16]

CCN(CC)c1ccc(C(=O)c2ccccc2C(=O)O)c(O)c1
inactive: [1] | [2] | [3] | [4] | [5] | [6] | [7] | [8] | [9] | [10] | [11] | [18] | [14] | [15]

OCc1ccccc1
inactive: [1] | [3] | [4] | [5] | [6] | [7] | [8] | [12] | [13] | [14] | [17] | [15] | [16]
inactive and 9.69 µM (active): [2]

CC(C)OC(=O)C(C)(C)Oc1ccc(C(=O)c2ccc(Cl)cc2)cc1
inactive: [1] | [3] | [4] | [5] | [6] | [7] | [8] | [12] | [13] | [14] | [15] | [16]
61.1 µM (active) and inactive: [2]

CC(c1cc2ccccc2s1)N(O)C(N)=O (configuration not stated)
inactive: [1] | [2] | [3] | [4] | [5] | [6] | [7] | [8] | [12] | [13] | [14] | [17] | [15] | [16]

Cc1ccc2oc(=O)ccc2c1
inactive: [1] | [2] | [3] | [4] | [5] | [6] | [7] | [8] | [10] | [11] | [18] | [12] | [13] | [14] | [17] | [15] | [16]

CCc1ccccc1O
inactive: [1] | [3] | [4] | [5] | [6] | [7] | [8] | [10] | [18] | [12] | [13] | [14] | [17] | [15] | [16]
60.8 µM (active) and inactive: [2]

CC1CCC(C(C)C)C(O)C1 (configuration not stated)
inactive: [1] | [2] | [3] | [4] | [5] | [6] | [7] | [9] | [10] | [11] | [18] | [12] | [13] | [14] | [17] | [15] | [16]

COc1ccc2nc(N)sc2c1
inactive and 54.5 µM (active): [2]
inactive: [1] | [3] | [4] | [5] | [6] | [7] | [10] | [11] | [18] | [12] | [13] | [17] | [15] | [16]

CC(=O)[C@@]1(O)CC[C@H]2[C@@H]3CCC4=CC(=O)CC[C@]4(C)[C@H]3CC[C@@]21C
inactive: [1] | [2] | [3] | [4] | [5] | [6] | [7] | [8] | [12] | [14] | [15] | [16]

CC(=O)OCC(=O)[C@@]1(O)CC[C@H]2[C@@H]3CCC4=CC(=O)C=C[C@]4(C)[C@H]3[C@@H](O)C[C@@]21C
inactive: [1] | [2] | [3] | [4] | [5] | [6] | [7] | [9] | [12] | [13] | [14] | [17] | [15] | [16]

CCC(=O)O[C@H]1[C@H](O[C@@H]2[C@@H](C)[C@H](O[C@H]3C[C@@](C)(OC)[C@@H](O)[C@H](C)O3)[C@@H](C)C(=O)O[C@H](CC)[C@@](C)(O)[C@H](O)[C@@H](C)C(=O)[C@H](C)C[C@@]2(C)O)O[C@H](C)C[C@@H]1N(C)C
inactive: [1] | [2] | [3] | [4] | [5] | [6] | [7] | [8] | [12] | [13] | [14] | [17] | [15] | [16]

O=C1Nc2ccccc2C1(c1ccc(O)cc1)c1ccc(O)cc1
active: [2] 386 nM and 841 nM
inactive: [1] | [3] | [4] | [5] | [6] | [7] | [9] | [10] | [11] | [18] | [12] | [13] | [14] | [15] | [16]

OC[C@H]1O[C@@H]2O[C@H]3[C@H](O)[C@@H](O)[C@@H](O[C@H]4[C@H](O)[C@@H](O)[C@@H](O[C@H]5[C@H](O)[C@@H](O)[C@@H](O[C@H]6[C@H](O)[C@@H](O)[C@@H](O[C@H]7[C@H](O)[C@@H](O)[C@@H](O[C@H]8[C@H](O)[C@@H](O)[C@@H](O[C@H]1[C@H](O)[C@H]2O)O[C@@H]8CO)O[C@@H]7CO)O[C@@H]6CO)O[C@@H]5CO)O[C@@H]4CO)O[C@@H]3CO
inactive: [1] | [2] | [3] | [4] | [5] | [6] | [7] | [8] | [12] | [13] | [14] | [17] | [15] | [16]
